Marburg entry inh: qHTS for inhibitors of binding or entry into cells for Marburg Virus; Marburg virus pseudotyped entry inhibition, cell reporter; Potency, µM (doses to about 37.8 µM), for the others: top-dose activity change, negative = inhibition, most hits filed as inhibitors; actives 1.8% (n = 300,000); calls by dose curve; tested in HEK293 cells
VACV Venus inh: qHTS for Stage-Specific Inhibitors of Vaccinia Orthopoxvirus: Venus Reporter Primary qHTS; Potency, µM (highest dose often 36.5 µM), for inactives: top-dose activity change, negative = inhibition, most hits filed as inhibitors; actives 0.46% (n = 330,000); Vaccinia virus Venus reporter expression, fluorescence; calls by dose curve; tested in A549 cells; note: nearly all actives have a fitted effect of over 30% in size
Lassa entry inh: qHTS for Inhibitors of binding or entry into cells for Lassa Virus. AID 540256, 2011. Lassa virus pseudotype entry inhibition, cell reporter. actives 1.2% (n = 300,000). Potency, µM (doses to about 37.9 µM), inactives show top-dose activity change, negative = inhibition, hits mostly inhibitors; calls by dose curve; tested in HEK293 cells; note: nearly all actives have a fitted effect of over 50% in size
Sm TGR inh: qHTS Assay for the Inhibitors of Schistosoma Mansoni Peroxiredoxins | Schistosoma mansoni thioredoxin glutathione reductase (TGR), Q962Y6 | purified TGR, DTNB reduction, TNB absorbance 405 nm | Potency, µM (highest dose often 114 µM), for inactives: at the top dose activity change, negative = inhibition, most hits filed as inhibitors | actives 3% (n = 360,000) | AID 485364, 2010; active = well fitted inhibition curve with a large enough effect; inconclusive = small, poorly fitted or top-dose-only effect; inactive = no such curve, though single readings can be large or run the other way; note: nearly all actives have a fitted effect of over 60% in size
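First, TGR (20 nM dispensed) and NADPH were mixed with compound. Second, a 15 min room-temperature incubation followed. Third, further NADPH and then DTNB were added to start the reaction. Finally, TNB absorbance was monitored kinetically.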
FMDV antiviral: High Throughput Screening for Foot and Mouth Disease Virus Antivirals; FMDV antiviral cell-based qHTS; Potency, µM (doses to about 57.9 µM), for inactives: at the top dose activity change, negative = inhibition, hits mostly inhibitors; actives 1.2% (n = 410,000); calls by dose curve; tested in HEK293T cells; note: read-out not given here; nearly all actives have a fitted effect of over 45% in size
Vaccinia mCherry: qHTS for Stage-Specific Inhibitors of Vaccinia Orthopoxvirus: mCherry Reporter Primary qHTS | Potency, µM (doses to about 36.5 µM), for the others: at the highest dose activity change, negative = inhibition, usual class: inhibitors | AID 720579, 2013 | actives 0.63% (n = 310,000) | Vaccinia virus mCherry reporter infection, fluorescence; calls by dose curve; tested in A549 cells; note: nearly all actives have a fitted effect of over 35% in size
* = called active by the depositor; i = inactive; ? = inconclusive; · = no result given; [ ] = dose if it differs, or a comment. A selection: hits, their analogues and other compounds. The true share with any hit is near 5.4%. % is set by controls: 0 for no effect and ±100 for the full control effect; potency is the fitted concentration of half-maximal effect.

SMILES | Marburg entry inh | VACV Venus inh | Lassa entry inh | Sm TGR inh | FMDV antiviral | Vaccinia mCherry
CN(C)S(=O)(=O)c1cccc(NC(=S)N/N=C/c2cc(Br)ccc2O)c1 | 10µM* | ? | ? | -16.3% | ? | ?
N#Cc1ccc(Nc2nc(-c3ccc(O)cc3O)cs2)cc1C(F)(F)F | · | 11.2µM* | · | 1.3% | 35.5µM* | ?
Cc1ccc(-n2nc3c(=O)n(CCCC(=O)NCc4ccc(F)cc4)nc(C)c3c2C)cc1 | · | -14.2% | 2.6%[46.1 µM] | 1.6% | ? | -24.3%
CCc1ccc(CNc2nc3nc(C)c(Cc4ccccc4)c(=O)n3[nH]2)cc1 | -7.1%[46.1 µM] | -9.8% | 18.2%[46.1 µM] | 2.5% | 10.0% | -15.1%
Cc1ccc([N+](=O)[O-])c(OCCN2C(=O)NC(C)(C)C2=O)c1 | -5.6% | · | 2.3% | 1.5% | -9.3% | ·
COC(=O)[C@H]1[C@H](C)[C@@]2(O)c3ccccc3N(C)[C@@]1(C)[C@H]2O | -24.9%[14.2 µM] | · | · | · | · | ·
O=S(=O)(Nc1ccc(-c2ccc(N3CCCCC3)nn2)cc1)c1ccc(OC(F)(F)F)cc1 | · | -12.8% | 7.1%[46.1 µM] | -4.5% | 16.1% | -10.3%
CCN1CCC(NC(=O)Nc2cc(Cl)ccc2OC)CC1 | 7.08µM* | -26.1% | -6.7%[46.1 µM] | 3.6% | -4.2% | i
CC(C)(C)OC(=O)CNC(=O)c1nc[nH]c1C(=O)NCc1ccc(CNC(=O)OC(C)(C)C)cc1 | · | -27.3% | · | 1.4% | ? | -20.6%
Cc1nc2c(C(=O)N(C)Cc3ccccc3)c[nH]n2c(=O)c1Cc1ccc(Cl)cc1 | ? | -13.0% | -29.9%[46.1 µM] | -14.1% | ? | -14.5%
CCC(C)(C)n1nnnc1C(c1ccc(OC)c(OC)c1)N1CCN(c2ccccc2)CC1 (stereo not drawn) | -8.8% | -13.1% | ? | 50.1µM* | -23.8% | ·
O=c1c(C(c2nnnn2C2CCCCC2)N2CCCCC2)coc2ccc(Cl)cc12 (stereo not drawn) | ? | · | -13.2% | 28.2µM* | 13.5% | ·
CCc1nn(CC(=O)NCc2ccccc2)c(=O)c2cccn12 | ? | -8.4% | 11.2µM* | -2.1% | -6.1% | -11.0%
CCC(=O)N1CCc2cc(CNC(=O)c3ccccc3C)ccc21 | · | -1.4% | 1.1%[46.1 µM] | 2.4% | 31.7% | -8.9%
CC(=O)c1cccc(N2Cc3ccccc3C2=NC(=O)CCl)c1 | ? | -27.3% | ? | 17.8µM* | -29.4% | -22.9%
Cc1cc(-c2ccccc2)n(-c2cc(N/N=C/c3ccccc3O)ncn2)n1 | 8.91µM* | ? | 4.47µM* | 2.4% | ? | ?
CCOc1ccc(Br)cc1S(=O)(=O)Nc1cccc(S(=O)(=O)N(C)c2ccccc2)c1 | 7.94µM* | ? | -27.7% | 8.1% | -18.8% | ?
COc1ccc(NC(=O)c2cc3c(s2)-c2c(C)cccc2OC3)c(OC)c1 | 8.0%[46.1 µM] | -16.6% | · | 9.0% | -1.8% | -18.0%
Cc1oc(-c2cccc(Cl)c2)nc1CS(=O)(=O)CC(=O)NC1CCCC1 | 7.0%[46.1 µM] | -18.3% | -6.2%[46.1 µM] | 44.7µM* | -5.4% | -22.8%
COC(c1ccc2c(c1)CN(C(=O)Cn1nc(C)c3ccccc3c1=O)CCO2)C1CCCCC1 (stereo not drawn) | · | -7.7% | · | · | -18.2% | -17.6%
O=C(Nc1cnn(Cc2ccc(Cl)c(Cl)c2)c1)C12CC3CC(CC(C3)C1)C2 | 13µM* | ? | ? | 1.8% | 0.0% | 17.8µM*
COC(=O)c1scc(-c2ccc(C)cc2)c1S(=O)(=O)N1CCN(c2cccc(OC)c2)CC1 | · | 12.0% | ? | 2.9% | 0.0% | 0.1%
Cc1ccc2cc(CN(Cc3ccco3)S(=O)(=O)c3c(C)ccc4nsnc34)c(=O)[nH]c2c1 | ? | · | ? | 8.91µM* | -7.9% | ·
COc1cccc(C2=CC(c3cccc(OC)c3OC)n3nnnc3N2)c1 (stereo not drawn) | ? | ? | ? | 39.8µM* | -11.8% | -6.6%[1.46 µM]
O=C(CCc1ccc(S(=O)(=O)N2CCOCC2)cc1)N/N=C/c1ccc(O)c(O)c1O | -47.5% | 0.0% | -20.0% | -32.0% | 39.8µM* | i
Cc1occc1C(=O)NC(C)C1CCCO1 (stereo not drawn) | -0.8% | 0.1% | 6.9% | 22.4µM* | -12.0% | -10.0%
CN1C(=O)c2cccc(NCCCN3C(=O)c4ccccc4C3=O)c2C1=O | ? | -12.9% | -15.2% | -22.9% | 3.5% | i
